Reference: PubChem BioAssay (Tox21)
Where “and” joins values, the source holds several entries; their conditions need not be identical. Equal values may be shown once. Inconclusive results are not listed. Where a call stands in place of a potency, no number is given. Calls of active or inactive are those of the source. Calls follow the shape of the full dose curve.

test: p53 small molecule agonists, cell-based qHTS assay: qHTS cell viability counter screen (AID 1963581); conditions: p53RE-bla HCT-116 viability, ATP luminescence, 16 h; series mostly up to 66 µM; also: nearly all actives have a fitted effect of over 45% in size
Text: National Center for Advancing Translational Sciences [NCATS]
Division of Preclinical Innovation [DPI]
U.S. Environmental Protection Agency [EPA]
National Institutes of Environmental Health Sciences [NIEHS]
National Toxicology Program [NTP]
U.S. Food and Drug Administration [FDA]
p53, a tumor suppressor protein, is activated following cellular insult, including DNA damage and other cellular stresses. The activation of p53 regulates cell fate by inducing DNA repair, cell cycle arrest, apoptosis, or cellular senescence. The activation of p53, therefore, is a good indicator of DNA damage and other cellular stresses. The CellSensor p53RE-bla HCT-116 cell line (Invitrogen) contains a stably integrated beta-lactamase reporter gene under control of the p53 response elements. The activation of the reporter gene under culture conditions can be detected by fluorescence intensity. This cell line was used to screen the Tox21 compound library in a 1536-well plate format and to identify agonists that activate the p53 signaling pathway. The cytotoxicity of the Tox21 compound library against the p53 RE-bla HCT-116 cell line was tested in parallel by measuring the intra cellular ATP content in the same wells.
Tox21 Assay Protocol Summary:
The p53RE-bla cells were dispensed at 4,000 cells/5 ul/well in 1536-well black wall/clear bottom plates using a Multidrop dispenser. After the assay plates were incubated at a 37 C/5% CO2 incubator for 5 hours, 23 nL of compounds dissolved in DMSO, positive controls or DMSO only was transferred to the assay plate by a pin tool. The plates were incubated at 37 C for 16 hours. After 1 uL of LiveBLAzerTM B/G FRET substrate was added using a Flying Reagent Dispenser, the plates were incubated at room temperature for 2 hours, and fluorescence intensity was measured by an Envision plate reader. For cell viability readout that measures cytotoxicity, 4 ul/well of CellTiter-Glo reagent was added into the assay plates using a Flying Reagent Dispenser. After 30 min incubation at room temperature, the luminescence intensity in the plates was measured using a ViewLux plate reader.
Potency is read from the fitted curve at half-maximal effect.

| SMILES | Potency |
| --- | --- |
| NCC(O)c1ccc(O)cc1 (stereo not given) | inactive |
| Cc1cnc(C2=NC(C)(C(C)C)C(=O)N2)c(C(=O)O)c1 (stereo not given) | inactive |
| CNCC(O)c1ccc(O)cc1 (stereo not given) | inactive |
| CCOP(=S)(OCC)SCSc1cc(Cl)ccc1Cl | inactive |
| CCCn1cc[n+](C)c1 | inactive |
| ClCc1cccnc1 | inactive |
| COCC(=O)N(c1c(C)cccc1C)N1CCOC1=O | inactive |
| C=CCCl | inactive |
| c1ccoc1 | inactive |
| CC(C)(C#N)N=NC(C)(C)C#N | inactive |
| C=CC(=O)OCC(CC)(COC(=O)C=C)COC(=O)C=C | 26.4 µM (active) |
| O=c1nc(O)n(Cl)c(=O)n1Cl | inactive |
| CCC[CH2][Sn]([Cl])([Cl])[CH2]CCC | 3.28 µM (active) and 4.08 µM (active) |
| CCC[N+]1(C)CCCC1 | inactive |
| CC(C)(c1ccccc1)c1ccc(O)c(C(C)(C)c2ccccc2)c1 | 14.3 µM (active) and 45.8 µM (active) |
| [Cl-].[Cl-].[Hg+2] | 3.62 µM (active) and 9.13 µM (active) |
| O=C(O)CC[N+](=O)[O-] | inactive |
| N#CC(Cl)Cl | inactive |
| N#Cc1nn(-c2c(Cl)cc(C(F)(F)F)cc2Cl)c(N)c1S(=O)C(F)(F)F (stereo not given) | inactive |
| CCCOC(=O)c1cncn1C(C)c1ccccc1 (stereo not given) | inactive |

| SMILES | Potency |
| --- | --- |
| OCCOc1ccccc1 | inactive |
| CCc1cccc(C)c1N(C(=O)CCl)C(C)COC (stereo not given) | inactive |
| CC1CC(=O)O1 (stereo not given) | inactive |
| CCCCCCCCCCCCCC[P+](CCCCCC)(CCCCCC)CCCCCC | 7.29 µM (active) and 18.4 µM (active) |
| CCCCCCn1cc[n+](C)c1 | inactive |
| CN(N=O)c1ccccc1 | inactive |
| OC[P+](CO)(CO)CO | inactive |
| O=C(Cc1ccccc1)c1ccccc1 | inactive |
| NCCOS(=O)(=O)O | inactive |
| Cl/C=C\C[N+]12CN3CN(CN(C3)C1)C2 | inactive |
| Cc1[nH]c(=O)n(C(C)(C)C)c(=O)c1Cl | inactive |
| OCC1CO1 (stereo not given) | inactive |
| COCC(=O)N(c1c(C)cccc1C)[C@H](C)C(=O)OC | inactive |
| CCCCC1C(=O)NC(=O)N(C2CCCCC2)C1=O (stereo not given) | inactive |
| CCN(CC)N=O | inactive |
| CCOC(=O)Nc1cccc(OC(=O)Nc2ccccc2)c1 | inactive |
| [Cd+2].[Cl-].[Cl-] | 36.7 µM (active) |
| C[C@H]1CCCC(=O)CCC/C=C/c2cc(O)cc(O)c2C(=O)O1 | inactive |
| CC1=C(C(=O)Nc2ccccc2)SCCO1 | inactive |
| CN(C)[C@@H]1C(=O)C(C(N)=O)=C(O)[C@@]2(O)C(=O)C3=C(O)c4c(O)cccc4[C@@](C)(O)[C@H]3[C@H](O)[C@@H]12 | inactive |
